Among the data in PubChem BioAssay (NCATS) are activity change, negative = inhibition and Potency values, retold here.

Several values for one entry are separate records, joined by “and”; a condition that tells them apart may be missing. Identical values can stand only once. Records with an inconclusive call do not appear. A number with no mark means an inactive call. Activity calls are given as the source filed them. Unless noted, calls follow the shape of the dose curve; as a rule, active = well fitted curve in either direction with a large enough effect (not every such curve was filed as active); inconclusive = small, poorly fitted or top-dose-only effect, or another doubt; inactive = flat fitted curve, though single readings scatter.

Assay [1] in a line: AP1 Signaling Pathway (AID 357).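 Also: ME-180 reporter cells stimulated with EGF at its EC50 level; % is scaled to controls: 0 for no effect and ±100 for the full control effect.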 As to conditions: ME-180 (cervical carcinoma) AP-1-bla reporter, EGF-induced, beta-lactamase ratio, 5 h. Put shortly:
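A ratiometric CCF4 readout (405 nm excitation; 460 and 530 nm emission) quantified AP-1-driven beta-lactamase in ME-180 cells after 5 h with compound and EC50 EGF; AC50 values were derived for activators and inhibitors.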

A short description of assay [2]: Cell Viability - BJ (AID 421; calls by dose curve;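 also: potency is read from the fitted curve at half-maximal effect; cells exposed to compound for 40 hours at 37 °C before readout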). As to conditions: BJ fibroblast viability, qHTS. Put shortly:
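Normal human BJ foreskin fibroblasts, 1500/well in complete medium, treated 40 hr at 37 °C. Cellular ATP by CellTiter-Glo luminescence; normalized to DMSO and 100 uM tamoxifen, AC50 from Hill fit.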

A short description of assay [3]: Cell Viability - Jurkat (AID 426;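 active = dose-dependent loss of cell ATP signal giving a full or clear fitted curve, ranked by lower potency value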; also: potency is read from the fitted curve at half-maximal effect). As to conditions: qHTS. Put shortly:
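Cytotoxicity was scored as loss of cellular ATP, measured by luciferase-based luminescence, in Jurkat clone E6-1 cells after 40 h compound treatment; tamoxifen and doxorubicin served as positive controls.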

Assay [4] can be described thus: Cell Viability - Hek293 (AID 427;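 active = compounds whose dose-response curve shows a full or clear partial loss of cell viability, called from curve shape rather than a numeric limit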;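 also: potency is read from the fitted curve at half-maximal effect; cells exposed to compound for 40 hours at 37 °C before reading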). As to conditions: qHTS. The method, boiled down:
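HEK293 cells in complete medium were exposed to compound for 40 hr at 37 °C, then cellular ATP was read by CellTiter-Glo luminescence. Data were normalized to DMSO (basal) and 100 uM tamoxifen (100% inhibition), and AC50 came from Hill fits.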

A short description of assay [5]: Cell Viability - HepG2 (AID 433; calls by dose curve;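 also: potency is read from the fitted curve at half-maximal effect; potency for ATP loss meaning cytotoxicity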). As to conditions: qHTS. The method, boiled down: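 HepG2 cells, 1500 per well, treated 40 hr at 37 °C in complete medium; viability from intracellular ATP by CellTiter-Glo luminescence. Normalized to DMSO and 100 uM tamoxifen; AC50 from Hill fit of qHTS concentration-response.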
Assay [6] is described as follows: Cell Viability - MRC5 (AID 434; calls by dose curve;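 also: potency is read from the fitted curve at half-maximal effect; potency reflects cytotoxicity seen as loss of intracellular ATP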). As to conditions: MRC5 lung fibroblast viability, qHTS. Put shortly: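 AC50 values come from Hill-equation fits of intracellular ATP loss, measured by CellTiter-Glo luminescence. Normal lung fibroblasts (MRC5) had 40 hr compound treatment at 37 C, normalized between DMSO and 100 uM tamoxifen.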
Assay [7] is described as follows: Cell Viability - SK-N-SH (AID 435; calls by dose curve;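 also: potency is read from the fitted curve at half-maximal effect; compound exposure lasted 40 h at 37 °C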). As to conditions: SK-N-SH neuroblastoma cell viability qHTS. Put shortly: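 SK-N-SH neuroblastoma cells (1500/well) treated 40 h at 37 °C in complete medium; viability read as cellular ATP by CellTiter-Glo luminescence. Normalized to DMSO and 100 uM tamoxifen; AC50 from Hill fits of qHTS concentration-response.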
The nature of assay [8]: NFAT Signaling Pathway (AID 444).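 Also: carbachol stimulus at about its EC50 of 1 µM final; % is scaled to controls: 0 for no effect and ±100 for the full control effect.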 As to conditions: Jurkat NFAT-bla M1, carbachol, beta-lactamase ratio, 5 h. Put shortly:
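Read-out: CCF4 FRET ratio (460 nm/530 nm) after 1 h RT dye loading, used for %activity and AC50 from titration series. Cells: Jurkat NFAT-β-lactamase/M1 line, treated with compound plus 1 uM carbachol for 5 h, 37 °C.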

Assay [9] addresses Cytochrome P450 1A2 (Homo sapiens) (UniProt P05177). Description: p450-cyp1a2 (AID 410; calls by dose curve;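 also: -100% = full effect of reference inhibitor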). As to conditions: recombinant CYP1A2, luciferin-ME demethylation, luminescence; series mostly up to 57 µM. The method, boiled down:
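Read-out is luminescence from luciferin produced by CYP1A2 demethylation of Luciferin-ME (100uM, at Km). Detection reagent stopped the 60 min NADPH-dependent reaction; signals were normalized to 57 uM furafylline.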

Cytochrome P450 1A2 (Homo sapiens), sequence (P05177 whole entry, looked up): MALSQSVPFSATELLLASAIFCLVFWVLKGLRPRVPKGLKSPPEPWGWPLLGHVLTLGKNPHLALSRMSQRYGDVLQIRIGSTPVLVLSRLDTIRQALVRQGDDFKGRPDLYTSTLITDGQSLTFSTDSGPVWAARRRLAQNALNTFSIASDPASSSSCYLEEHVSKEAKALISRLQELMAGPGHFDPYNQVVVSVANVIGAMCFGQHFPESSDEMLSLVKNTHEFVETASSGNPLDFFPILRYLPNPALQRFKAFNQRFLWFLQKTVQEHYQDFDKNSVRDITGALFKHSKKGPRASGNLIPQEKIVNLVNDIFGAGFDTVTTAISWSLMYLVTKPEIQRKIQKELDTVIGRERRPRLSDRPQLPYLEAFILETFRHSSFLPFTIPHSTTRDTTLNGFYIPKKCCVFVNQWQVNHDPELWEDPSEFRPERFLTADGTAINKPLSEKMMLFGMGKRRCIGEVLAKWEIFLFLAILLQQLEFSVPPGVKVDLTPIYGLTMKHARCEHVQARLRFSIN

For the compound `COc1cc(Cc2cnc(N)nc2N)cc(OC)c1OC`, the activity change, negative = inhibition was 1.37% in assay [1] (at 17.2 µM (top of the series)), -4.63% in assay [1] (at 38 µM (top of the series)), -13.2% in [8] (at 17.2 µM (top of the series)) and -9.42% in assay [8] (at 38 µM (top of the series)). In addition, the Potency in assay [2], in assay [3], in assay [4], in assay [5], in assay [6] and in [7] was above 92 µM in each case.
As for `NCCCNCCSP(=O)(O)O`, the activity change, negative = inhibition in assay [1] (at 38 µM (top of the series)) was 11.2%; in assay [8] (at 38 µM (top of the series)) it was -0.295%. Also, the Potency result in assay [9] was “inactive”.
In the case of `CCn1nc(C(=O)O)c(=O)c2cc3c(cc21)OCO3`, the activity change, negative = inhibition in [1] (at 17.2 µM (top of the series)) was -3.87% and 14.9%; in assay [1] (at 38 µM (top of the series)) it was -2.22%; in [8] (at 17.2 µM (top of the series)) it was 0.808% and 1.97%; in assay [8] (at 38 µM (top of the series)), 8.98%.
On to `CC(C)[N+](C)(CCOC(=O)C1c2ccccc2Oc2ccccc21)C(C)C`, for which the activity change, negative = inhibition was 12.1% and 5.76% in assay [1] (at 17.2 µM (top of the series)); 3.91% in assay [1] (at 38 µM (top of the series)); -48.1% (active) and -94.6% (active) in assay [8] (at 17.2 µM (top of the series)); -63% (active) in assay [8] (at 38 µM (top of the series)).
Take `CCCCNc1ccc(C(=O)OCCN(C)C)cc1`: the activity change, negative = inhibition was -19.5% in assay [1] (at 17.2 µM (top of the series)), 22.1% in assay [1] (at 38 µM (top of the series)) and -27.7% in [8] (at 17.2 µM (top of the series)).
Take `CCCN(CCC)CCc1cccc2c1CC(=O)N2`: the activity change, negative = inhibition in [1] (at 38 µM (top of the series)) was 3.44%. Moreover, in [9], the Potency result is “inactive”.
Consider `Nc1nc(N)c2nc(-c3ccccc3)c(N)nc2n1`, for which the activity change, negative = inhibition in assay [1] (at 17.2 µM (top of the series)) was 16.6% and 10.9%; in assay [1] (at 38 µM (top of the series)), -2.44%. In addition, the Potency in assay [4] is 18 µM (active); in [7] it was 66.1 µM (active).
Consider `CN(C(=O)CCCOc1ccc2[nH]c(=O)ccc2c1)C1CCCCC1`, for which the activity change, negative = inhibition in assay [1] (at 38 µM (top of the series)) was -11.1%; in assay [8] (at 38 µM (top of the series)), -14.2%. The Potency result in assay [9] was “inactive”.
Regarding `C[N+](C)(C)CCOC(N)=O`, the activity change, negative = inhibition in assay [1] (at 38 µM (top of the series)) was 21.2%. In addition, the Potency result in [9] was “inactive”.
